# VDR inhibitor: blocks the human vitamin D receptor; P11473; VDR-SRC2-3 peptide fluorescence polarization, 2 h; 400,000 compounds, 0.93% hits; Potency, µM, hits mostly inhibitors
#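 The screen uses fluorescence polarization to detect compounds that interfere with recruitment of the SRC2-3 coactivator peptide to VDR; plates are read after 2 h at room temperature.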
# BRCA1 expr up: BRCA1 expression activation; Potency, µM (titrated, usually from 46.1 µM), hits mostly activators; 380,000 compounds, 1.1% hits; MCF7-BRCA1-FFLuc reporter, luminescence, 48 h; response scale: scaled: vehicle 0%, 10 µM genistein 100%; further: nearly all actives have a fitted effect of over 80% in size
#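 Quantitative HTS in MCF7 cells stably reporting BRCA1 expression via firefly luciferase. Compound treatment lasts 48 h at 37 °C in phenol-red free MEM. Activation is expressed relative to genistein at 10 microM and DMSO.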
# Tb PFK inh: T. brucei PFK enzyme inhibition | T. brucei PFK, ADP-Glo luminescence | Potency, µM (series often up to 57.5 µM), hits mostly inhibitors | 330,000 compounds, 0.17% hits | AID 485367; further: nearly all actives have a fitted effect of over 60% in size
# Target sequence (O15648 whole entry, looked up): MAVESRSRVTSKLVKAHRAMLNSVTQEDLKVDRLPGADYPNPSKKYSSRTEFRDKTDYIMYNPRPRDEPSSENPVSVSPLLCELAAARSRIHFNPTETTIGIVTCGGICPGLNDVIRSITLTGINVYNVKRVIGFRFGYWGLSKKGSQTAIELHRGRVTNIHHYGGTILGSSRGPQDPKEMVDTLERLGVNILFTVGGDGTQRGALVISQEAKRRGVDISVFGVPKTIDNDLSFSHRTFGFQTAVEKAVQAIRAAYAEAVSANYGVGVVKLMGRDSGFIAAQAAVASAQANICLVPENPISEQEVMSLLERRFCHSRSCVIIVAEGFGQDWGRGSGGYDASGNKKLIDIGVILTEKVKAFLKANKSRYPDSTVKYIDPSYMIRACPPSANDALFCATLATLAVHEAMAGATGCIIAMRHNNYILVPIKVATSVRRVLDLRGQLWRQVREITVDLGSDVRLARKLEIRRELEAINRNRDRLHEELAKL
#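 Compounds were pin-transferred as a titration series up to 57 uM into substrate buffer (0.5 mM F6P, 0.1 mM ATP, pH 8.0), then 1.25 nM PFK was added and reactions ran 45 min before ADP-Glo detection.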
# PLK1 PBD inh: PLK1 (human) polo-box domain binding inhibition; Plk1 PBD binding of FITC phosphopeptide, fluorescence polarization; Potency, µM, hits mostly inhibitors; 360,000 compounds, 2.8% hits; AID 720504; further: series mostly up to about 57 µM; nearly all actives have a fitted effect of over 65% in size
# Hits are given with their value; – = inactive; ? = inconclusive; · = no result given; [ ] = dose if it differs, or a comment. The list is not random: actives were taken first. Their share in the collection is about 3.9%. The call rests on the fitted dose curve; in most records, active means well fitted curve in the direction sought with a large enough effect; inconclusive means small, poorly fitted or top-dose-only effect, or another doubt; inactive means no such curve, though single readings can be large; an effect the other way counts as inactive or inconclusive.
SMILES,VDR inhibitor,BRCA1 expr up,Tb PFK inh,PLK1 PBD inh
O=C(CCCN1C(=O)/C(=C/c2cccs2)SC1=S)NNC(=O)c1ccccc1O,–,–,–,–
COC(=O)[C@]12CCCCC=C1N(Cc1ccccc1)C(=O)[C@H](CC(=O)NCC1CCCCC1)C2,·,–,·,–
CCOc1ccc(/C=C2\CCc3ccccc3C2=O)cc1,–,?,–,–
COC(=O)c1sc(N2C(=O)C(O)=C(C(=O)c3ccc(C)o3)C2c2ccc(F)cc2)nc1C (centres undefined),–,–,–,?
O=C(/C=C/C=C/c1ccc2c(c1)OCO2)N1CCCCC1,–,8.91µM,–,–
O=C1C(Cl)=C(Nc2ccccc2O)C(=O)N1c1ccccc1,?,–,–,8.44µM
CN(C)c1ncnc2c1ncn2CCn1cnc2c(N(C)C)ncnc21,–,–,·,–
Cc1ccc(NC(=O)CSc2nccn2Cc2ccco2)cc1,–,10µM,–,–
Clc1ccc(N2O[C@H]3C=C[C@@H]2C3)nc1,·,–,·,30µM
CCSC1=N/C(=C\c2ccc(-c3ccccc3[N+](=O)[O-])o2)C(=O)S1,–,–,–,–
O=C(COC(=O)c1ccc(O)cc1)c1ccc2c(c1)OCCO2,–,10µM,–,–
CC1Cc2ccccc2N1C(=O)c1ccc(Br)o1 (centres undefined),–,?,·,–
COC(=O)c1ccc(CSc2nnc(N)s2)cc1,–,–,–,–
O=C(CCCC(=O)c1ccc(F)cc1)c1ccc(F)cc1,–,2.51µM,–,–
O=c1cc(CSc2nnc3ccccn23)c2c(ccc3ccccc32)o1,–,–,–,42µM
CC(C)n1c(SCCCc2ccccc2)nc2c1c(=O)[nH]c(=O)n2C,?,–,–,9.47µM
c1csc(C2Nc3cccc4cccc(c34)N2)c1,?,–,–,30µM
NS(=O)(=O)c1ccc(N/C=C/C(=O)c2ccc(Br)cc2)cc1,–,?,–,–
COc1ccccc1NC(=O)CN1CCN(c2ccccn2)CC1,–,–,–,–
CCCCn1nnnc1C(c1ccccc1)N1CCN(c2c(Cl)cncc2Cl)CC1 (centres undefined),·,–,·,–
COc1cccc(-c2nn(C)c3sc(C(=O)NCCc4cccc(C)c4)cc23)c1,–,·,·,·
O=C(O)CN1C(=O)/C(=C\c2ccccc2OCc2ccc(Cl)cc2Cl)SC1=S,?,–,–,27µM
Cc1ccc(C(=O)O/N=C2\CCCc3ccccc32)cc1,–,–[1.84 µM],–,–
Cc1c(NC(=O)CSc2ccc(Cl)cc2)c(=O)n(-c2ccccc2)n1C,–,–,–,–
CCOc1ccccc1CNC(=O)C1CCN(S(=O)(=O)c2ccc3c(ccn3C)c2)CC1,–,·,·,·
SMILES,VDR inhibitor,BRCA1 expr up,Tb PFK inh,PLK1 PBD inh
O=C1/C(=C\c2ccccc2)CCC/C1=C/c1ccccc1,?,–,·,–
CCCCCOC(=O)c1[nH]c2c(c1C)C(=O)C(C(=O)OC)C(C)C2 (centres undefined),?,–,–,2.99µM
CC(=O)NCCc1nc2ccccc2n1CCCCOc1ccccc1,–,–,–,–
CCOc1cnc(-c2ccc(OC)cc2)o1,–,7.9µM,–,–
CCOc1ccc2noc3c2c1C(=O)c1ccccc1-3,–,–,–,–
CCN(CC(=O)Nc1c(F)cccc1F)C(=O)/C=C/c1ccc2ccccc2n1,–,–,?,13.4µM
CCC(C)c1ccc(O)c(NC(=S)NC(=O)c2cccs2)c1 (centres undefined),·,?,·,–
O=C1CC(c2ccc3c(c2)OCCO3)Oc2ccc([N+](=O)[O-])cc21 (centres undefined),20µM,–,–,–
CCOc1ccc2nc(N3CCOCC3)nc(C)c2c1,–,4.47µM,–,–
COc1ccc(C2=NS(=O)(=O)N(C)C(C(=O)Nc3ccc(C)cc3)=C2)cc1,–,–,–,–
Cn1c2ccccc2c(=O)c2ccc(C#Cc3ccccn3)cc21,–,11.2µM,–,–
CCCCn1c(N)c(N(Cc2ccccc2OC)C(=O)CSCC(=O)Nc2cccc(C)c2)c(=O)[nH]c1=O,–,–,–,29.9µM
CN(C)CCCNc1cc(C(C)(C)C)nc2c(-c3ccccc3)cnn12,–,5.6µM,–,–
COc1ccc(OC)c2cc3ccccc3cc12,?,–,·,2.67µM
COC(=O)c1ccc(NC(=O)c2ccccc2N(C)S(=O)(=O)c2ccccc2)cc1,–,–,–,24µM
COc1ccccc1NC(=O)Nc1nc2ccc(S(N)(=O)=O)cc2s1,–,3.98µM,–,–
CC/C=C\C/C=C\C/C=C\C/C=C\C/C=C\C/C=C\CCC(N)=O,–,·,·,·
CCOC(=O)N1CCN(/[N+]([O-])=N/Oc2ccc([N+](=O)[O-])cc2[N+](=O)[O-])C(C)C1 (centres undefined),–,·,·,·
CC1(C(=O)NS(=O)(=O)Cc2ccccc2)CCN1C(=O)CCc1ccccc1 (centres undefined),·,–,·,–
CN(C)/C=C1\C(=O)Nc2ccccc21,–,–,–,–
COc1cccc(NCc2nnc(SC(C(=O)N(C)C)c3ccccc3)n2C2CCCCC2)c1 (centres undefined),·,–,·,·
Cc1ccc([C@@H]2CC(=O)[C@@H]3CN(S(=O)(=O)c4ccc(C)cc4)[C@H](c4ccc(Cl)cc4)C[C@@H]3N2S(=O)(=O)c2ccc(Cl)cc2)cc1,·,–,·,–
CN(C)Cc1c(C(=O)N/N=C/c2ccc(-c3ccccc3)cc2)nnn1-c1nonc1N,?,–,–,21.2µM
CC1CCCN(CCC(=O)c2ccccc2)C1 (centres undefined),–,–,·,13.4µM
CN(Cc1ccco1)c1ccnc(-c2cccnc2)n1,44.7µM,·,·,·
SMILES,VDR inhibitor,BRCA1 expr up,Tb PFK inh,PLK1 PBD inh
CCOc1ccc(NS(=O)(=O)c2ccc(NC(=S)NC(=O)C(C)C)cc2)cc1,–,–,–,26.7µM
CCCCCC(=O)N(c1ccc(OCC)cc1)S(=O)(=O)c1ccc2c(c1)n(C)c(=O)n2C,–,·,·,·
Cc1c(C2(c3cc(C(C)C)c(O)c(Br)c3C)OS(=O)(=O)c3ccccc32)cc(C(C)C)c(O)c1Br,·,–,·,·
COc1ccccc1CNCC(=O)Nc1ccc(N(C)C)cc1,–,–,–,27µM
CC1CN(C(=O)CCC(=O)NCc2cccs2)c2cc(Cl)ccc2O1 (centres undefined),–,·,·,·
CCCN(Cc1cccs1)C(=O)Nc1cc(Cl)c(OC)cc1OC,–,·,·,·
CCN(CC)C(=O)c1ccc(-c2ccccc2)cc1,–,–,–,–
COc1cc(OC)c(NC(=O)NCCn2nnc3cc(S(=O)(=O)N(C)C)ccc32)cc1Cl,–,–,·,·
CCOc1sc2nc(C)n(CC(=O)Nc3cccc(C)c3)c(=O)c2c1C,–,–,·,·
COc1cc2c(cc1N)-c1ccc(N)cc1C2,–,7.9µM,·,–
COc1ccccc1/C=C1/C(=O)N(c2ccccc2)N=C1C,?,–,–,2.7µM
COc1ccc(-c2nc(SCC(=O)NC(C)CCc3ccccc3)n[nH]2)cc1 (centres undefined),–,·,·,·
O=C(CSc1ccccc1)N1CCN(S(=O)(=O)c2ccccc2)CC1,–,–,–,12µM
Cn1ccnc1C(O)c1ccccc1 (centres undefined),–,–,–,–
O=C(O)c1ccccc1CSC1=NCCS1,–,–,–,17µM
C#CCOc1c(Br)cc(/C=C2/C(=O)ON=C2C)cc1OC,?,–,–,2.67µM
CCOc1cc(C2Nc3ccccc3C(=O)N2c2ccccc2)ccc1O (centres undefined),–,–,–,–
